Key:
Experiment in all cases: DAPPL (digital affinity profiling via proximity ligation, sequencing); 10 mM Tris-HCl pH 7.5, 50 mM NaCl, 1 mM DTT, 4% glycerol, room temperature, 30 min; GST-TFs on glutathione beads, 16-mer random dsDNA library, 0.1% formaldehyde crosslink after washing; high values mean tight binding
Conditions in all cases: protein: recombinant; tags: N-terminal GST; dsDNA, one strand shown
FLI1 = molecular target: T1, FLI1 (Homo sapiens, UniProt Q01543 1-452)
T1 sequence: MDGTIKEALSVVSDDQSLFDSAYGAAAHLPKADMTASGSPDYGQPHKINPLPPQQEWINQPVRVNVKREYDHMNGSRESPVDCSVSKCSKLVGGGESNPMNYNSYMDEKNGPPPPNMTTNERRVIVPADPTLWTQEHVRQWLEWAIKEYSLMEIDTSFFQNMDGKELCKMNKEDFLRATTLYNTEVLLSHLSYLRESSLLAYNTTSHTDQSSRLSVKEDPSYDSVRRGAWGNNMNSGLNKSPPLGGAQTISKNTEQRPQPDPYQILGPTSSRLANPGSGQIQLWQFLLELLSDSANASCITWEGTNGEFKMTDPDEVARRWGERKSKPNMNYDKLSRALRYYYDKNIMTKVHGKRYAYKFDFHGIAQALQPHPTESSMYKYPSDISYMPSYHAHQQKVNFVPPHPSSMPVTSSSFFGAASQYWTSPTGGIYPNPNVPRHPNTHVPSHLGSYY
Summary of the method: (§1)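 Human transcription factors fused to GST were expressed in yeast, captured on glutathione beads, given DNA barcodes and pooled with a GST-only negative control. Pools were incubated with 200 nmole of a 16-mer random double-stranded DNA library in Tris/NaCl/DTT/glycerol buffer at room temperature for 30 min. They were then washed, crosslinked with 0.1% formaldehyde, proximity-ligated (BsaI/T4 ligase, 1 h, 37 °C), PCR-amplified and sequenced on an Illumina NextSeq500. Binding signal is each 6-mer's read frequency for a factor divided by its frequency for the GST control.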

ELK1 = molecular target: T2, ELK1 (Homo sapiens, UniProt P19419 1-428)
T2 sequence: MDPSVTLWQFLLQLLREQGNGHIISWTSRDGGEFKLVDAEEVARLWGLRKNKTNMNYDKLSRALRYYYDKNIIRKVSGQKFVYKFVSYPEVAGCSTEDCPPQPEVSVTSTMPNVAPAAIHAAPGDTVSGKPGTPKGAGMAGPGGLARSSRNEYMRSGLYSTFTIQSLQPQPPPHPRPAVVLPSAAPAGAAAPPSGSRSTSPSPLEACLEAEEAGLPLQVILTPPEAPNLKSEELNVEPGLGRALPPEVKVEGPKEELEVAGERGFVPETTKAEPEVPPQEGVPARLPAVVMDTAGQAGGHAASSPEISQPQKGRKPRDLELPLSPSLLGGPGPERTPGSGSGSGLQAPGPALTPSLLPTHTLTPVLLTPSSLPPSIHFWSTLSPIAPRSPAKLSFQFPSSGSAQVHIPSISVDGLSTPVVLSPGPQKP
Summary of the method: as §1

GABPA = molecular target: T3, GABPA (Homo sapiens, UniProt Q06546 1-454)
T3 sequence: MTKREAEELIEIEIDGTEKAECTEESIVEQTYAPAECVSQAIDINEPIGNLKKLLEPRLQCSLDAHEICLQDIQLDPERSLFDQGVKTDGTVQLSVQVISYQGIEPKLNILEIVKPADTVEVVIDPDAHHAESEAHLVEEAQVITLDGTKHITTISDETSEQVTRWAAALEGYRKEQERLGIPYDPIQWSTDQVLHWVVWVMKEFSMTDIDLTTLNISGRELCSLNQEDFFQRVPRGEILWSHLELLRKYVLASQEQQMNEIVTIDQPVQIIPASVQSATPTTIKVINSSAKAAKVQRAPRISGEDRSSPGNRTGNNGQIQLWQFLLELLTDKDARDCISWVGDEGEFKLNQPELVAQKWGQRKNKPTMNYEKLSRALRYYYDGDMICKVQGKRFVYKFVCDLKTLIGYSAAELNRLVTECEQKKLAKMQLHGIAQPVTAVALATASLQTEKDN
Summary of the method: as §1

ERG = molecular target: T4, ERG (Homo sapiens, UniProt P11308 1-479)
T4 sequence: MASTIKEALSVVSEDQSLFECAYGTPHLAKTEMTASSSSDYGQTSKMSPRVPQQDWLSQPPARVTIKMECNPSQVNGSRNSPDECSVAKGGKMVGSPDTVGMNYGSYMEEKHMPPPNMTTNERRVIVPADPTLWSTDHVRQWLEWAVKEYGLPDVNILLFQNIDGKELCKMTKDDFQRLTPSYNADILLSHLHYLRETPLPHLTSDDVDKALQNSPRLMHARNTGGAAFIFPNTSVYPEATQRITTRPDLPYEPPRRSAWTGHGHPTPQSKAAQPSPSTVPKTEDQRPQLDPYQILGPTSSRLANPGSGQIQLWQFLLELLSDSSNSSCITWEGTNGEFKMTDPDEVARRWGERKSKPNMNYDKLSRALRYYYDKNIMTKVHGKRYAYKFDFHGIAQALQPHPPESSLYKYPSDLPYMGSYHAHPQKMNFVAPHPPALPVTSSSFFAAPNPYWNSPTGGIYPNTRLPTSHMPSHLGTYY
Summary of the method: as §1

ELF1 = ELF1 (Homo sapiens, UniProt P32519 1-619)
Chain of ELF1 (P32519 whole entry): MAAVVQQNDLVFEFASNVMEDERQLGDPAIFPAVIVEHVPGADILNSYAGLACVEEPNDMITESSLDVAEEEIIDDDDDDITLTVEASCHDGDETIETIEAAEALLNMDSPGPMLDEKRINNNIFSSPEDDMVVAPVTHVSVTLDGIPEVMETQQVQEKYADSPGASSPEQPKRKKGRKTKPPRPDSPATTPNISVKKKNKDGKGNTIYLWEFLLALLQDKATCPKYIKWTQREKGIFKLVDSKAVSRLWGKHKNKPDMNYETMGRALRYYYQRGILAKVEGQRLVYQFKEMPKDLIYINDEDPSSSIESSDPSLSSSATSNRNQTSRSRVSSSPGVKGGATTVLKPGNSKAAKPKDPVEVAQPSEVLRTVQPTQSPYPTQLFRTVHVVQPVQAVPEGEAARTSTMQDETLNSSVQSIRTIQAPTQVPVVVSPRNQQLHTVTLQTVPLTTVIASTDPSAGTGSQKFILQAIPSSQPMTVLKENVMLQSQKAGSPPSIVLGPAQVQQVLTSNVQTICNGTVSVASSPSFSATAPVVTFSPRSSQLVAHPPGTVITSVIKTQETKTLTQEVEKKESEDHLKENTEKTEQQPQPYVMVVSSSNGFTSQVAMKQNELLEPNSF
Summary of the method: as §1

EHF = molecular target: T5, EHF (Homo sapiens, UniProt Q9NZC4 1-300)
T5 sequence: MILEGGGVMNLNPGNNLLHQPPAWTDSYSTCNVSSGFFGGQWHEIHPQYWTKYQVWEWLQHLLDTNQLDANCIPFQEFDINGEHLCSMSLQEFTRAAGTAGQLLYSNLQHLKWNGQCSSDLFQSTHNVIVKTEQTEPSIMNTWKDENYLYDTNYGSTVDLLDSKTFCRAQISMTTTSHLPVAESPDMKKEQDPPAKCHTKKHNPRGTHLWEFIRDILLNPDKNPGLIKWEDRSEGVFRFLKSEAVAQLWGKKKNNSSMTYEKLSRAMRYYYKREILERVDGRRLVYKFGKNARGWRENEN
Summary of the method: as §1

SPI1 = SPI1 (Homo sapiens, UniProt P17947 1-270)
Summary of the method: as §1

SPIB = SPIB (Homo sapiens, UniProt Q01892 1-262)
Chain of SPIB (Q01892 whole entry): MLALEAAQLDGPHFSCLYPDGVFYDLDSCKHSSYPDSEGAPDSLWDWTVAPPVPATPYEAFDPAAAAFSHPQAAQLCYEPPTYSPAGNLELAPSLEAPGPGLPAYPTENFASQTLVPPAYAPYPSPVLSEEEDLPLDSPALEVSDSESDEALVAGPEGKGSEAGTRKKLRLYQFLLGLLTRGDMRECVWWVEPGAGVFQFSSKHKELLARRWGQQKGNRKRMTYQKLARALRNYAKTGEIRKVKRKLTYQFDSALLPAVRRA
Summary of the method: as §1

FEV = molecular target: T6, FEV (Homo sapiens, UniProt Q99581 1-238)
T6 sequence: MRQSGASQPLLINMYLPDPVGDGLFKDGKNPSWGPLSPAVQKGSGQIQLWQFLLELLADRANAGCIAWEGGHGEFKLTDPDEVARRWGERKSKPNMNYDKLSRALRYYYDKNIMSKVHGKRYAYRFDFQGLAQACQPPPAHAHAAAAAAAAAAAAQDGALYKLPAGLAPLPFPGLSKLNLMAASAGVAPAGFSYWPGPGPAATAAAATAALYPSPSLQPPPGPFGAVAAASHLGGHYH
Summary of the method: as §1

ETV5 = ETV5 (Homo sapiens, UniProt P41161 1-510)
Chain of ETV5 (P41161 whole entry): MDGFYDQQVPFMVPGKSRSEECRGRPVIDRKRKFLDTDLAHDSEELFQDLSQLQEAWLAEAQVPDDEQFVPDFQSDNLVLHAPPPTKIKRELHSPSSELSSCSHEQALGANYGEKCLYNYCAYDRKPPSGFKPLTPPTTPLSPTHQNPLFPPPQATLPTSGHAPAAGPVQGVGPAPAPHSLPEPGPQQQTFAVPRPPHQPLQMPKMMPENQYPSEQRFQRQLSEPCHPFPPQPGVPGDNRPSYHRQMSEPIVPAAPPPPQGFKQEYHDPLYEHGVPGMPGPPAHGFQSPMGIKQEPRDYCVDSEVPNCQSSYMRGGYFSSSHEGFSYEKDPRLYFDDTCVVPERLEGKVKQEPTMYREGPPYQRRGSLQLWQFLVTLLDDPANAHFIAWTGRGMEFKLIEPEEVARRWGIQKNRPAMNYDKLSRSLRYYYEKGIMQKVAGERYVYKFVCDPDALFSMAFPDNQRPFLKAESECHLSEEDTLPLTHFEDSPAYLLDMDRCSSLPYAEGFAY
Summary of the method: as §1

SPIC = molecular target: T7, SPIC (Homo sapiens, UniProt Q8N5J4 1-248)
T7 sequence: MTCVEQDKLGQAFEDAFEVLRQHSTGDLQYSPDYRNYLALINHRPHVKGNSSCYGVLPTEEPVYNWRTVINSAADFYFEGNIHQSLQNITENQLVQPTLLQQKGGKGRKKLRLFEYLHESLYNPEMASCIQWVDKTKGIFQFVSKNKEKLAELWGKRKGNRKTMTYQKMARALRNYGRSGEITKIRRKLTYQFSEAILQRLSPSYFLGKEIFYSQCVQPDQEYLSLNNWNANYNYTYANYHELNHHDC
Summary of the method: as §1

ELF4 = ELF4 (Homo sapiens, UniProt Q99607 1-663)
Chain of ELF4 (Q99607 whole entry): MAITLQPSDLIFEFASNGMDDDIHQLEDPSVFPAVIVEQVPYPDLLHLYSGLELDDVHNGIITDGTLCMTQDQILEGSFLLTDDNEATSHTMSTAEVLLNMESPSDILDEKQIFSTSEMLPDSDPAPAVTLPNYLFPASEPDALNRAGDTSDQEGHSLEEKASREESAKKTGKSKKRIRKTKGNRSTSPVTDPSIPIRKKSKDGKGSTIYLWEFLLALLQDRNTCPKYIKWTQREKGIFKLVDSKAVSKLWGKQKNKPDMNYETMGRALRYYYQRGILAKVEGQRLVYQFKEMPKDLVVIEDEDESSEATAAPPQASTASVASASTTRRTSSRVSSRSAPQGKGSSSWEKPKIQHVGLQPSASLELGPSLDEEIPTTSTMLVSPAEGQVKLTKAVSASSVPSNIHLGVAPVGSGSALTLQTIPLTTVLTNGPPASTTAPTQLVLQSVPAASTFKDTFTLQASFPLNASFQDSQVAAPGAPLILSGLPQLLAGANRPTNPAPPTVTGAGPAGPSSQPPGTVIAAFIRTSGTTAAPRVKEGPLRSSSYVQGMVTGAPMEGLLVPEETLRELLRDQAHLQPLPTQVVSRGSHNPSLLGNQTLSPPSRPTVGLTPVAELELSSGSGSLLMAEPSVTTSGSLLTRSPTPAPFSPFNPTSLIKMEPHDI
Summary of the method: as §1

ELK4 = molecular target: T8, ELK4 (Homo sapiens, UniProt P28324-2 1-405)
T8 sequence: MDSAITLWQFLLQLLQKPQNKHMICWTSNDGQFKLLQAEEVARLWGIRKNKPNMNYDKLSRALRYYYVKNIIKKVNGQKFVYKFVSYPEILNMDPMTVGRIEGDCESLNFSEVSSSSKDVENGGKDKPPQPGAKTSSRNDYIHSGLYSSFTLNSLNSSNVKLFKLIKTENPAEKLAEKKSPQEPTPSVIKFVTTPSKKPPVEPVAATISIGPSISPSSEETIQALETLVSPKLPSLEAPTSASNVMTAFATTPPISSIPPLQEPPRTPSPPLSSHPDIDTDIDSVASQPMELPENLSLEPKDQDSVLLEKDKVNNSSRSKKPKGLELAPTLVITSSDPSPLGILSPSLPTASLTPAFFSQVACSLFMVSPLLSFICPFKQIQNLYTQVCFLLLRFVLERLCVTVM
Summary of the method: as §1

ETV2 = molecular target: T9, ETV2 (Homo sapiens, UniProt O00321 1-342)
T9 sequence: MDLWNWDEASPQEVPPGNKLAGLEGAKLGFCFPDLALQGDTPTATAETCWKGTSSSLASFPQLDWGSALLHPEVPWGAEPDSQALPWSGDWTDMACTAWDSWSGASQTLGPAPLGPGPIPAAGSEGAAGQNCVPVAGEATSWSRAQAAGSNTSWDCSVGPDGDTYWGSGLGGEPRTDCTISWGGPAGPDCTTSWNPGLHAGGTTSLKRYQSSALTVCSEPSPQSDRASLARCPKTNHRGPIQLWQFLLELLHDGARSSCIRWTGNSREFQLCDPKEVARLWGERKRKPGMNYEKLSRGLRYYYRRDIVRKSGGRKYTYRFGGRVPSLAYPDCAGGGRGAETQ
Summary of the method: as §1

ELF3 = molecular target: T10, ELF3 (Homo sapiens, UniProt P78545 1-371)
T10 sequence: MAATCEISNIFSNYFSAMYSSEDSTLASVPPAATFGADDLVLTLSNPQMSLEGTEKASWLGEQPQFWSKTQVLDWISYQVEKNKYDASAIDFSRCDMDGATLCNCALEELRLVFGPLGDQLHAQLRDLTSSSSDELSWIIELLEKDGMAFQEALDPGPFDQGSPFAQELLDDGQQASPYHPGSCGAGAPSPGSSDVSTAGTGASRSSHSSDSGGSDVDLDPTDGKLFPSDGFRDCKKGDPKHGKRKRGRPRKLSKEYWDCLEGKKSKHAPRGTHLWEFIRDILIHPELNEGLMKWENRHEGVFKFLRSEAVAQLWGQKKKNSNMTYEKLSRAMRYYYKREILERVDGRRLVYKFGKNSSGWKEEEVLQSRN
Summary of the method: as §1

ETV1 = ETV1 (Homo sapiens, UniProt P50549 1-477)
Chain of ETV1 (P50549 whole entry): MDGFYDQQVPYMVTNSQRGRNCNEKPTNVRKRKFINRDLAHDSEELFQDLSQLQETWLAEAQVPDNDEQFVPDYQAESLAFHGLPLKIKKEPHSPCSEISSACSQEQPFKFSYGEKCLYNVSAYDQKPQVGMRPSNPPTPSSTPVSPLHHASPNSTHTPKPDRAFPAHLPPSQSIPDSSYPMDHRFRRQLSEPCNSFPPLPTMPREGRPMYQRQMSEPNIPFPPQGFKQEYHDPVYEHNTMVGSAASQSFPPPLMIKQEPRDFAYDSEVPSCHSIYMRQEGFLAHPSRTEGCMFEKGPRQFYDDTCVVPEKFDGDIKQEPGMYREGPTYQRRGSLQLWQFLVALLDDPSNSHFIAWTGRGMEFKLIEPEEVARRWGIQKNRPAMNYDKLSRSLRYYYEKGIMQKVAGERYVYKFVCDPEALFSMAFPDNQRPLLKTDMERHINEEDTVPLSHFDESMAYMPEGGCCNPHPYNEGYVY
Summary of the method: as §1

ELK3 = molecular target: T11, ELK3 (Homo sapiens, UniProt P41970 1-407)
T11 sequence: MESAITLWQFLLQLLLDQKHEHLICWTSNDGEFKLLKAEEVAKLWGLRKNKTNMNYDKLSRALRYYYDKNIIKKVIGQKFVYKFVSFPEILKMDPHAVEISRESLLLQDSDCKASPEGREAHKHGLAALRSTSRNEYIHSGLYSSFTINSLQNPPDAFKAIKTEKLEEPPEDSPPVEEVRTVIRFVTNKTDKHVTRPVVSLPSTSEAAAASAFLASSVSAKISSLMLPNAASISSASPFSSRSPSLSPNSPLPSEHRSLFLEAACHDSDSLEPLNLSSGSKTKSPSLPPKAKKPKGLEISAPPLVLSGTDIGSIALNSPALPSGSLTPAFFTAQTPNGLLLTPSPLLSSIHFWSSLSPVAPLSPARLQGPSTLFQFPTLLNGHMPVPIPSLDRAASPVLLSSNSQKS
Summary of the method: as §1

Sequence	binding signal (FLI1)	binding signal (ELK1)	binding signal (GABPA)	binding signal (ERG)	binding signal (ELF1)	binding signal (EHF)	binding signal (SPI1)	binding signal (SPIB)	binding signal (FEV)	binding signal (ETV5)	binding signal (SPIC)	binding signal (ELF4)	binding signal (ELK4)	binding signal (ETV2)	binding signal (ELF3)	binding signal (ETV1)	binding signal (ELK3)
CCGCGT	1.29 fold enrichment (6-mer frequency, TF over GST control)	1.11 fold enrichment (6-mer frequency, TF over GST control)	1.06 fold enrichment (6-mer frequency, TF over GST control)	1.13 fold enrichment (6-mer frequency, TF over GST control)	1.1 fold enrichment (6-mer frequency, TF over GST control)	1.18 fold enrichment (6-mer frequency, TF over GST control)	1.12 fold enrichment (6-mer frequency, TF over GST control)	1.16 fold enrichment (6-mer frequency, TF over GST control)	1.13 fold enrichment (6-mer frequency, TF over GST control)	1.12 fold enrichment (6-mer frequency, TF over GST control)	1.12 fold enrichment (6-mer frequency, TF over GST control)	1.18 fold enrichment (6-mer frequency, TF over GST control)	1.24 fold enrichment (6-mer frequency, TF over GST control)	1.4 fold enrichment (6-mer frequency, TF over GST control)	1.16 fold enrichment (6-mer frequency, TF over GST control)	1.13 fold enrichment (6-mer frequency, TF over GST control)	–
CTGTTG	1.08 fold enrichment (6-mer frequency, TF over GST control)	1.02 fold enrichment (6-mer frequency, TF over GST control)	1.11 fold enrichment (6-mer frequency, TF over GST control)	1.09 fold enrichment (6-mer frequency, TF over GST control)	1.1 fold enrichment (6-mer frequency, TF over GST control)	1.13 fold enrichment (6-mer frequency, TF over GST control)	1.16 fold enrichment (6-mer frequency, TF over GST control)	1.15 fold enrichment (6-mer frequency, TF over GST control)	1.06 fold enrichment (6-mer frequency, TF over GST control)	1.03 fold enrichment (6-mer frequency, TF over GST control)	1.12 fold enrichment (6-mer frequency, TF over GST control)	1.17 fold enrichment (6-mer frequency, TF over GST control)	1.1 fold enrichment (6-mer frequency, TF over GST control)	1.13 fold enrichment (6-mer frequency, TF over GST control)	1.03 fold enrichment (6-mer frequency, TF over GST control)	1.09 fold enrichment (6-mer frequency, TF over GST control)	–
GCACCC	1.21 fold enrichment (6-mer frequency, TF over GST control)	1.25 fold enrichment (6-mer frequency, TF over GST control)	1.25 fold enrichment (6-mer frequency, TF over GST control)	1.17 fold enrichment (6-mer frequency, TF over GST control)	1.16 fold enrichment (6-mer frequency, TF over GST control)	1.01 fold enrichment (6-mer frequency, TF over GST control)	1.18 fold enrichment (6-mer frequency, TF over GST control)	1.2 fold enrichment (6-mer frequency, TF over GST control)	1.12 fold enrichment (6-mer frequency, TF over GST control)	1.11 fold enrichment (6-mer frequency, TF over GST control)	1.3 fold enrichment (6-mer frequency, TF over GST control)	1.22 fold enrichment (6-mer frequency, TF over GST control)	1.33 fold enrichment (6-mer frequency, TF over GST control)	1.28 fold enrichment (6-mer frequency, TF over GST control)	1.25 fold enrichment (6-mer frequency, TF over GST control)	1.15 fold enrichment (6-mer frequency, TF over GST control)	1.14 fold enrichment (6-mer frequency, TF over GST control)

Source: article PMC7862700, “An all-to-all approach to the identification of sequence-specific readers for epigenetic DNA modifications on cytosine”
